Assay results reported in PubChem BioAssay AID2685 (National Center for Advancing Translational Sciences (NCATS), 2010).
Out of some 320,000 compounds screened, about 2,100 (0.66%) were called active. About 53% were inconclusive and are not listed. This is one part of a sample in which actives are shown more often than they occur. The call rests on the fitted dose curve; in most records, active means well fitted inhibition curve with a large enough effect in the signal ratio, with a control signal flat (not every such curve was filed as active); inconclusive means small, poorly fitted or top-dose-only effect, or effect the other way, or a change in a side signal; inactive means flat fitted curve, though single readings scatter; the % refers to the signal ratio.

Assay: qHTS Assay for Lipid Storage Modulators in Drosophila S3 Cells;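 on cell number change: cells counted by Cell Tracker Red CMTPX staining in the red channel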
Settings: BODIPY lipid droplet fluorescence, 18-24 h, cells fed with added oleic acid; cell number change: measured here: cell count max response; series mostly up to 46.1 µM
Method in brief: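 Drosophila S3 cells got compounds at several concentrations plus oleic acid (400 uM solution). Laser-scanning cytometry with 488 nm excitation read lipid droplets at 500-530 nm and cells at 575-640 nm. Percent activity was relative to 20 uM Triacsin C.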
Potency means the concentration at half of the fitted maximal effect.

SMILES | Potency | cell number change [%]
O=C(O)C1CC=CCC1C(=O)NCCc1ccccc1 (configuration not stated) | 23.1 µM (active) | 3.33
CCOC(=O)C(NC(=O)NC1CCCCC1)(c1ccccc1)C(F)(F)F (configuration not stated) | 7.31 µM (active) | -7.07
O=C(NCC(=O)N(CCN1CCOCC1)C(C(=O)NC1CCCC1)c1ccccc1)c1cccs1 (configuration not stated) | inactive | -0.374
Cc1ccc(NC(=S)N2CCN(Cc3ccccc3)CC2)c(C)c1 | inactive | 7.65
Cn1c(-c2ccccn2)[n+](C)c2ccccc21 | inactive | 8.68
c1ccc(CN2CCOCCOCCOCC2)cc1 | inactive | -1.02
Cc1cc(C)c2nc(NC3=NCN(CCN4CCOCC4)CN3)nc(C)c2c1 | 25.9 µM (active) | 3.72
CN(C)c1ccc(/C=N/NC(=O)c2nnn(-c3nonc3N)c2CN(C)c2ccccc2)cc1 | inactive | 24.5
Oc1ccc(Br)cc1C=Nc1ccc(Cl)cc1 | inactive | -3.17
CN(Cc1c(F)cccc1Cl)C(=O)CNC(=O)c1cccs1 | inactive | -5.78
O=C(NCc1ccncc1)NC1CCCCC1 | inactive | 5.51
CC(C)(C)N(Cc1ccccc1)C(=O)COC(=O)c1ccc(Br)o1 | inactive | -7.45
CN(C)S(=O)(=O)N(CCN1CCOCC1)Cc1ccccc1F | 9.2 µM (active) | 6.57
CCn1nc(C)cc1C(=O)NC1CCCc2c1cnn2-c1ccc(C)c(C)c1 (configuration not stated) | inactive | -8.5
COc1ccc(C(C)=O)cc1CN1C(=O)NC2(CCCCCCC2)C1=O | inactive | 6.34
CCN(CC)c1ccc(C2NC(=O)NC(C)=C2C(=O)Nc2ccccc2)cc1 (configuration not stated) | 1.64 µM (active) | -25.6
C/C(CC(=O)Nc1cccc(Cl)c1C)=N\NC(=O)Cc1csc(N)n1 | inactive | 22
CCOc1ccccc1N(CC(=O)OC)S(=O)(=O)c1ccccc1 | inactive | 1.61
Cc1ccc(-c2ccc(/C=N/n3cnnc3)o2)cc1 | inactive | 8.97
Nc1c(N(CCC2=CCCCC2)C(=O)C2CC2)c(=O)[nH]c(=O)n1Cc1ccccc1 | inactive | 10.2
Clc1ccccc1C1CC(c2ccccc2)=Nc2ccccc2N1 (configuration not stated) | inactive | -20.8
COCCN(C(=O)CSc1nc2ccc(C)cc2[nH]1)c1c(N)n(Cc2ccccc2)c(=O)[nH]c1=O | inactive | -11.3
Cc1nn(CC(=O)Nc2ccc(S(=O)(=O)N(C)C)cc2)c(C)c1[N+](=O)[O-] | inactive | 9.05

SMILES | Potency | cell number change [%]
Cc1ccc(S(=O)(=O)N2CCc3ccccc3C2CN2C(=O)c3ccccc3C2=O)cc1 (configuration not stated) | inactive | –
CCc1cccc(NC(=O)c2sc3nc4n(c(=O)c3c2C)CCC4)c1 | 5.8 µM (active) | -22.1
CCOc1ccc(C2C(C(=O)c3cccs3)=C(O)C(=O)N2CCN2CCOCC2)cc1 (configuration not stated) | inactive | 7.61
C/C=C/COC(=O)C1=C(C)NC(=O)NC1c1ccc2c(c1)OCO2 (configuration not stated) | inactive | 9.12
CC(C)c1nnc(NC(=O)c2nc(S(=O)(=O)Cc3ccccc3F)ncc2Cl)s1 | 1.64 µM (active) | -17.7
COc1cc(/C=C/C(=O)NC2CCCCC2)cc(OC)c1OC | inactive | 1.65
CCN(CC(=O)Nc1c(F)cccc1F)C(=O)c1ccc(S(=O)(=O)N2CCCC2)cc1 | inactive | 23.3
O=C(NCCCn1ccnc1)Nc1ccc(Cl)cc1 | inactive | -5.93
COc1ccc(CNS(=O)(=O)c2c(C(=O)N3CCCCC3)c(C)n(C)c2C)cc1 | inactive | -6.92
COc1ccccc1CNC(=O)c1sccc1-c1ccccc1 | inactive | 7.94
CCOc1ccccc1Oc1nc(-c2ccccc2O)nc2ccccc12 | inactive | 16.3
Cc1ccc(C(C)C)c(OCC(=O)Nc2ccc3c(c2)nc(CCN2CCCCC2)n3C)c1 | inactive | –
CCN(C(=O)CCNC(=O)Cn1cnc2ccccc2c1=O)c1ccccc1F | inactive | -0.794
Cc1ccccc1OCCNc1ccc(C(F)(F)F)cc1[N+](=O)[O-] | inactive | -21
N=c1c(C(=O)NCCc2ccccc2)cc2c(=O)n3ccccc3nc2n1CCCN1CCOCC1 | 6.51 µM (active) | -19
Cn1c(SCc2ccc(Br)cc2)nc2ccccc2c1=O | inactive | -15.2
CCCCNC(=O)COC(=O)c1c2c(nc3ccccc13)CCC2 | 7.31 µM (active) | 1.26
O=C(O)c1ccc2c(c1)C(=O)N(c1ncccn1)C2=O | inactive | -0.987
COC(CCN(C)C)(c1ccccc1)c1ccccc1 | 0.184 µM (active) | -3.67
Cc1ccc(S(=O)(=O)NCC(=O)NCC(=O)N2CCC(C)CC2)cc1 | inactive | 27.4
COc1ccc(C2N=C(c3ccccc3)NC(c3ccccc3)=N2)cc1 | inactive | 1.5
O=C(Nc1cccc2ccccc12)c1onc2c1CCCC2 | inactive | –
